Out of some 2,500 compounds screened, about 2,200 (88%) were called active.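 The calls were made as follows: active = primary screen active, with duplicate mean activation above negative control mean plus 3 SD (cut at about 11% in these data); inactive = the rest.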 So high a share suggests a set chosen from earlier hits. The list is a sample of the results.
Target: High affinity choline transporter 1 (Homo sapiens) (UniProt Q9GZV3)
Experiment: human choline transporter potentiators – cell-based, membrane potential dye, duplicate, confirmation (AID 504833)
Conditions: CHT-expressing cells, membrane potential dye fluorescence (FDSS); at 10 µM; stronger effect = higher value; % of choline EC20–EC90 response window; HEK293 expressing CHT LV-AA mutant; choline added at its EC20

High affinity choline transporter 1 (Homo sapiens), sequence (Q9GZV3 whole entry, looked up): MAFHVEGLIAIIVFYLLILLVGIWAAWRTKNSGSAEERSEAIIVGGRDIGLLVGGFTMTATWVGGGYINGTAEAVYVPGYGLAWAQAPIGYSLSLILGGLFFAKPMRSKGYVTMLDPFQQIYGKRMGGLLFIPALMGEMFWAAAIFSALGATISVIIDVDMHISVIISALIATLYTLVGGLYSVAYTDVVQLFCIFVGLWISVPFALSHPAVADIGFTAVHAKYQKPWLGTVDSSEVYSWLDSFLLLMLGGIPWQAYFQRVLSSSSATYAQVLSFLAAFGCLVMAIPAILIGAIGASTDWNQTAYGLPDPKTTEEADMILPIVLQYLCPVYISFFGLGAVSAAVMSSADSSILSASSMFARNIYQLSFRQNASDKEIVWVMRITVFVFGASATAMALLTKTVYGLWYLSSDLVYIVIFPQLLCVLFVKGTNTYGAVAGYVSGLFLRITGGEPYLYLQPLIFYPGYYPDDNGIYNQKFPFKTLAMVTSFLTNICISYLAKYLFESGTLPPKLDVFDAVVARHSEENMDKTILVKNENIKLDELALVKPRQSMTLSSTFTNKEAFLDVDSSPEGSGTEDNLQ

activation, inactive:
COc1ccccc1NC(=O)CSc1nnc(-c2ccoc2C)n1CCc1ccccc1 3.73%
Cc1c(C)c2c(OCC(=O)N[C@@H](C(=O)O)c3ccccc3)cc3c(c2oc1=O)CCC(C)(C)O3 7.79%
Cc1nc2c(-c3ccccc3)c(C)[nH]n2c(=O)c1Cl 8.04%
CC1=CC(C)(C)N(C(=O)CSc2nnc(-c3ccccc3)o2)c2ccc(C)cc21 7.25%
Cc1ccccc1C(=O)NCC(c1ccco1)N1CCc2ccccc21 (stereo not drawn) 9.36%
COc1ccc2nc(/N=C(\N)NC(=O)Nc3ccccc3)nc(C)c2c1 6.06%
O=C(C1=C(O)C(=O)N(Cc2ccccc2)C1c1ccco1)c1ccco1 (stereo not drawn) 9.6%
O=C(COC(=O)C1CCN(S(=O)(=O)c2ccc3c(c2)OCCO3)CC1)Nc1ccccc1OC(F)F 4.44%
CCN1/C(=C/c2ccc3ccc(C)cc3[n+]2CC)Sc2ccccc21 3.38%
Cc1ccc(C(=O)c2ccc(N3CCN(C)CC3)c([N+](=O)[O-])c2)cc1 9.27%

activation, active:
CCCCCCCCCCOC(=O)Cn1c(COc2cccc(OC)c2)[n+](C)c2ccccc21 63.2%
Cc1ccc2c(c1)N(CC(=O)N(Cc1ccccn1)Cc1ccco1)C(=O)C(C(C)C)O2 (stereo not drawn) 30.6%
COc1ccc(Nc2nnc(C)c3ccccc23)cc1 38.3%
Clc1ccc(C[n+]2cc(-c3ccc(Cl)cc3)n3c2CCC3)cc1 57.3%
CCOC(=O)c1cn(CC)c2cc(F)c(F)cc2c1=O 50.9%
Cc1cccn2c(=O)c3cc(C#N)c(=O)n(CCCN4CCOCC4)c3nc12 42.7%
C=CCNc1nnc(C)c2ccccc12 55.7%
Cc1ccc(-n2c(C)cc(/C=N\NC(=O)CC(=O)NC(C)C)c2C)cc1 33.2%
C[C@H]1CCC(=O)N([C@H](CSc2ccccc2)Cc2ccccc2)CC1 12%
COC(=O)c1sc(C(F)(F)F)c(-c2ccccc2)c1S(=O)(=O)N(C)C 27.1%
CCn1c(/C=C/Nc2ccccc2)[n+](CC)c2ccc(C(=O)OCC(F)(F)F)cc21 68.4%
COc1cc2c(cc1OC)C(c1cccc([N+](=O)[O-])c1)=NCC2 68.6%
Cc1nnc(-c2ccc(Oc3ccc(C)c(C)c3)c([N+](=O)[O-])c2)o1 15%
Cn1c(=O)n(Cc2ccco2)c(=N)c2c3c(sc21)CCCC3 30.6%
Cn1c(=O)[nH]c(=O)c2c1nc(N1CCN(CCO)CC1)n2CCSc1nc2ccccc2s1 69.4%
CCCCCCCCCCOC(=O)Cn1c(COc2ccc(C)cc2)[n+](C)c2ccccc21 49.5%
CCN1CCCC1CNC(=O)c1cc2c(=O)n(C)c3ccccc3c2n1C (stereo not drawn) 44.7%
CCOC(=O)c1cccnc1NC(=O)c1ccncc1 35.3%
COC(=O)c1ccc(C(NC(=O)OCc2ccccc2)/C(C)=C/[C@@H](C)C(=O)NCc2ccc(OC)c(OC)c2)cc1 (stereo partly drawn) 22.6%
CN(C)/C=C/C(=O)c1cnc2sccn2c1=O 42.8%
O=C1c2ccccc2C(=O)c2c1cccc2N1CCN(CCO)CC1 47.2%
CCn1cc(S(=O)(=O)c2cccc(C)c2)c(=O)c2cc(F)c(N3CCN(C)CC3)cc21 52.5%
Cn1c(=NC(=O)c2cnccn2)sc2ccccc21 55.7%
CN1CCN(c2nc(Nc3ccc(O)cc3)nc3ccccc23)CC1 44.2%
Cc1c(CCOC(=O)CC23CC4CC(CC(C)(C4)C2)C3)sc[n+]1Cc1ccc([N+](=O)[O-])cc1 26.9%
CCCCn1c(N)c(N(CCC(C)C)C(=O)c2ccc(COc3ccccc3)o2)c(=O)[nH]c1=O 24.5%
Cc1nnc(C)c2c(C)n(N)c(C)c12 19.2%
CCOc1ccc(C2c3[nH]c4ccccc4c3CCN2Cc2cccn2-c2ncccn2)cc1 (stereo not drawn) 17.1%
COc1cccc(C(=O)NC(=O)Nc2nc(C)cc(C(F)(F)F)n2)c1 49.4%
Cc1cc(NC(=O)c2cnn3cccnc23)n(-c2ccccc2)n1 52.8%
CC(=O)N1CC[n+]2c(-c3ccc([N+](=O)[O-])cc3)csc21 38.1%
O=C(Nc1ccncc1)c1ccc(Cl)c([N+](=O)[O-])c1 35.4%
COc1ccccc1NC(=O)CN(c1ccccc1OC)S(=O)(=O)c1ccccc1 12%
Cc1cc(=O)oc2c(C)c(OC(C)C(=O)NC3CCN(Cc4ccccc4)CC3)ccc12 (stereo not drawn) 56.9%
CCN1C(=NCCc2cccnc2)N[C@@H](c2ccccc2)[C@H](C(=O)OC)[C@H]1C 14%
CC(=O)c1ccccc1OCc1ccc(C(=O)c2ccccc2)cc1 25%
COc1nc(N=C(N)N)nc2c(C)cccc12 40.5%
COc1cc2c(cc1OC)C(Nc1ccc(S(N)(=O)=O)cc1)=NC(C)(C)C2 71.7%
O=C(c1ccc(F)c(S(=O)(=O)N2CCOCC2)c1)N(CCc1ccccc1)Cc1ccccc1 19.7%
Cc1nc2ccccc2c(=O)n1CCCn1ccnc1 22.6%
CN1CCN(c2cc3c(cc2F)c(=O)c(C(=O)O)cn3CCF)CC1 63.4%
COc1ccc(Cn2c(-c3ccc(Cl)cc3)c[n+]3ccccc23)cc1 73.3%
CN1CCc2c(sc3c2c(NCc2ccco2)nc2nnnn23)C1 73.5%
Nc1ccccc1SCc1cc([N+](=O)[O-])cc2c1OCOC2 33.2%
CCCCN(CCCC)CC(O)Cn1c2ccccc2c(=O)c2ccccc21 (stereo not drawn) 44.6%
Cc1nc(N=C(N)N)nc2c(C)cccc12 49.8%
CN(C)c1ccnc(Nc2ccc(F)cc2)c1C#N 52.3%
C[C@]1(C(=O)NCCc2c[nH]c3ccccc23)C=C[C@@H](Cc2ccccc2)N1C(=O)c1ccccc1 10.8%
CC(C)CC(COCc1ccc(Cl)cc1)N1CCN(C(=O)c2ccc(C(F)(F)F)cc2)CCC1=O (stereo not drawn) 33.6%
CC1(C)Cc2c(sc3nc4n(c(=N)c23)CCCCC4)CO1 40.2%
CC(Sc1nc2ccccc2c(=O)n1Cc1ccco1)C(=O)c1ccccc1 (stereo not drawn) 16.9%
O=C(Nc1ccccc1N1CCN(c2ccccc2)CC1)c1cccc(F)c1 36.2%
COc1ccc2c(c1)cc1n2CCN=C1NN 49%
Clc1ccc(COn2c(-c3ccc(Cl)cc3Cl)nc3ncccc32)cc1 36.3%
Nc1scc[n+]1Cc1cccc2cccnc12 42.7%
N#C/C(=C\c1ccc(-c2cccc([N+](=O)[O-])c2)o1)C(=O)NCCN1CCOCC1 15.6%
N#Cc1ccc(/C=C2\CCn3c2nc2cc(C(=O)O)ccc2c3=O)cc1 48.6%
COc1ccc(CC2c3cc(OC)c(OC)cc3CC[N+]2(C)CCC(=O)OCCCCCOC(=O)CC[N+]2(C)CCc3cc(OC)c(OC)cc3C2Cc2ccc(OC)c(OC)c2)cc1OC (stereo not drawn) 35.7%
CC(Nc1nc(N2CCN(CCO)CC2)nc2ccccc12)c1ccccc1 (stereo not drawn) 24.3%
COc1ccc(C(O)(C2CCCCC2)C(CN2CCCC2)c2ccccc2)cc1 (stereo not drawn) 35.9%
CN(C)c1cc(N)c2ccccc2n1 (tested in a mixture with another compound) 67.2%
CC(C)(C)Nc1nc(-c2ccccn2)nc2ccccc12 57.4%
COc1cc2nc(N3CCN(C(=O)[C@@H]4CCCO4)CC3)nc(N)c2cc1OC 43%
Cn1c(=O)n(C)c2cc(C(=O)Nc3ccc4c(c3)OCO4)ccc21 43.2%
O=C(NCCC1=CCCCC1)C1CCN(Cc2cnn(-c3ccccc3)c2-n2cccc2)CC1 29.7%
O=[N+]([O-])c1ccc(N2CCNCC2)cc1NCc1cccnc1 52.9%
Cc1ccc(C(=O)C[n+]2cc(-c3ccccc3)n3c2CCCCC3)cc1 43.1%
Cc1ccc(-n2c(SCC(=O)N3c4ccccc4Sc4ccccc43)nnc2-c2ccncc2)cc1 21.6%
CCN1CCN(c2ccc([N+](=O)[O-])cc2C(=O)c2ccc(Cl)cc2)CC1 50.4%
CN(C)c1cc[n+](Cc2ccccc2)cc1 50.2%
N=c1c2c3c(sc2ncn1CCCN1CCOCC1)CCCCC3 72.9%
N=c1c2c3c(sc2ncn1N)CCCCC3 42.9%
COc1ccc([N+](=O)[O-])cc1N(CC(O)CN(CC(C)C)CC(C)C)S(=O)(=O)c1ccc(C)cc1 (stereo not drawn) 37.9%
Cc1nc2ccccc2c2oc(C(=O)NCCCN3CCC(C)CC3)cc12 13.8%
O=C(c1ccccc1F)N(Cc1ccccc1)Cc1ccccc1 34.5%
CCN(CC)CCCNC(=O)c1cn(C)c2ccc(S(=O)(=O)N(C)C3CCCCC3)cc2c1=O 32.9%
CCN(CC)CCC(c1cc(OC)c(OC)c(OC)c1)c1c(OC)cc(OC)c2c(-c3ccccc3)cc(=O)oc12 (stereo not drawn) 27.1%
COc1ccc(Nc2cc(C)nc(-n3nc(C)cc3C)n2)cc1 12.6%
O=Cc1ccc(OCc2cn3ccccc3n2)cc1 38.8%
Cc1cc2c(cc1C)[n+](C)cn2CC(O)COCC1CC=CCC1 (stereo not drawn) 80.5%
COc1ccccc1NC(=O)C1=C(C)Nc2nc3ccccc3n2C1c1cccs1 (stereo not drawn) 17.7%
Cc1cc(=O)oc2cc(OCCC[n+]3ccccc3)ccc12 61.4%
O=C(CCC1CCN(C(=O)c2cccc(Cl)c2F)CC1)Nc1ccccc1 24.5%
